In PubChem BioAssay (EPA / NIEHS):
Calls of active or inactive are those of the source. The calls were made as follows: active = hit-call score of the fitted dose curve at least 0.9, where 1 is the maximum; inactive = score below 0.9.

Tests used:
[1] = ATG_CRE_CIS: Attagene CIS-FACTORIAL HepG2 Assay for human cAMP Responsive Element (CRE) binding protein 3 (AID 2282926); settings: HepG2 CRE cis-reporter, Attagene multiplexed mRNA; actives raise or lower the signal
Procedure, shortened: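 Induced reporter mRNA from a CRE cis element, measured in HepG2 among many multiplexed units at 24 h. Detection used RT-PCR plus capillary electrophoresis of fluorescent fragments; DMSO served as negative control.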

[2] = target: CCAAT/enhancer-binding protein beta (Homo sapiens) (UniProt P17676); assay: ATG_C_EBP_CIS: Attagene CIS-FACTORIAL HepG2 Assay for human CCAAT/Enhancer Binding Protein (C/EBP) beta (AID 2282927); settings: HepG2 Attagene cis-factorial transcription factor reporter; actives raise or lower the signal
Chain of CCAAT/enhancer-binding protein beta (Homo sapiens) (P17676 whole entry, looked up, the tested form may be a part): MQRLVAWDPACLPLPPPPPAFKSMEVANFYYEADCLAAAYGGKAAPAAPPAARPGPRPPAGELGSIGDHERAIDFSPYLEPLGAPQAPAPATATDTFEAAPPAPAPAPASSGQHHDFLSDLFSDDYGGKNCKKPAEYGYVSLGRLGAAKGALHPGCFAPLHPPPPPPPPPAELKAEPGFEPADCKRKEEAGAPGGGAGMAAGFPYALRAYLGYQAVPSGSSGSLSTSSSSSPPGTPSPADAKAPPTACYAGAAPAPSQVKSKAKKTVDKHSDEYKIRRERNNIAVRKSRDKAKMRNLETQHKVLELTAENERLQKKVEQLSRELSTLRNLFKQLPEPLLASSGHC
Procedure, shortened: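 Chemical-treated HepG2 cells (24 h) bearing cis-regulated reporter constructs were processed for total RNA, then reverse transcription, PCR amplification, fluorescent primer extension and fragment analysis; gain- and loss-of-signal were fitted against DMSO.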

[3] = ATG_CMV_CIS: Attagene CIS-FACTORIAL HepG2 Assay for human CMV (Internal Marker) (AID 2282928); settings: HepG2 CMV promoter reporter, transcription factor profiling; actives raise or lower the signal;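 also: endpoint acts as a background internal control marker rather than a target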
Procedure, shortened: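 24 h chemical treatment, HepG2 with transient multi-reporter transfection; RNA → oligo(dT) RT → PCR → 6-FAM extension → HpaI digest → CE fluorescence. Bidirectional fit, DMSO negative control.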

[4] = target: Aryl hydrocarbon receptor (Homo sapiens) (UniProt P35869); assay: ATG_Ahr_CIS: Attagene CIS-FACTORIAL HepG2 Assay for human Aryl Hydrocarbon Receptor (Ahr) (AID 2282930); settings: HepG2 AhR cis-factorial reporter transcription; actives raise or lower the signal
Chain of Aryl hydrocarbon receptor (Homo sapiens) (P35869 whole entry, looked up): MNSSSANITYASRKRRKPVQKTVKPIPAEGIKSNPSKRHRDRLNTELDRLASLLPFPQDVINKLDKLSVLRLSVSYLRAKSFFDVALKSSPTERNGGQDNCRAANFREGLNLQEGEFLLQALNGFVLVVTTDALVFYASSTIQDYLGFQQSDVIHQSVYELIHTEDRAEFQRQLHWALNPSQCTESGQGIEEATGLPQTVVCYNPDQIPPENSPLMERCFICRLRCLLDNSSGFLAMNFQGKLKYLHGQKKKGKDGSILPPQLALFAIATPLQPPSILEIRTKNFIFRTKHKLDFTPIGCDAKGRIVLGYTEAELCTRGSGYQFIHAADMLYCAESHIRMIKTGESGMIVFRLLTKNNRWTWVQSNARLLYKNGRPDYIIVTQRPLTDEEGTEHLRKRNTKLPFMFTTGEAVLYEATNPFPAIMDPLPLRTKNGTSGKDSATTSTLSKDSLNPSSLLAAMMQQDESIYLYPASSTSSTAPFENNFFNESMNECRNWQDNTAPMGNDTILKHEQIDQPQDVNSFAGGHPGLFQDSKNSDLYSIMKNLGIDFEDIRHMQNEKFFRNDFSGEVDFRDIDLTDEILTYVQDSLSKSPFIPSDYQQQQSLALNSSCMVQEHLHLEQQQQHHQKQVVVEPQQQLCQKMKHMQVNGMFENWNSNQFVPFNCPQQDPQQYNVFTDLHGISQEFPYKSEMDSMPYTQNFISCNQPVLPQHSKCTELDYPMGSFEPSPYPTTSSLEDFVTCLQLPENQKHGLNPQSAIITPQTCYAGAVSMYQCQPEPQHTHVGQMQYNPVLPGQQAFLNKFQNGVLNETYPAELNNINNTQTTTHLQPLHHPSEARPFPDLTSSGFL
Procedure, shortened: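 Following 24 h of chemical dosing, transfected HepG2 liver cells with cis-driven reporter units were lysed for RNA; reporter mRNA was quantified via RT-PCR and capillary electrophoresis, and responses fitted bidirectionally from DMSO.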

[5] = ATG_AP_1_CIS: Attagene CIS-FACTORIAL HepG2 Assay for human Activator Protein 1 (AP-1) (AID 2282931); settings: HepG2 Attagene cis-factorial AP-1 reporter mRNA; actives raise or lower the signal
Procedure, shortened: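 HepG2 cells transiently transfected with cis-element-driven multiplex reporter units; 24 h compound exposure. Reporter mRNA quantified by RT-PCR, FAM-labelled fragments resolved by capillary electrophoresis; bidirectional fit versus DMSO baseline.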

[6] = ATG_AP_2_CIS: Attagene CIS-FACTORIAL HepG2 Assay for human Activator Protein 2 (AP-2) (AID 2282932); settings: HepG2 AP-2 cis-reporter, Attagene transcription factor profiling; actives raise or lower the signal
Procedure, shortened: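 Assay in transfected HepG2 with promoter-regulated reporters, 24 h incubation after dosing. Signal is reporter mRNA fluorescence (RT-PCR, capillary electrophoresis), analysed for both increases and decreases relative to DMSO controls.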

[7] = target: Retinoic acid receptor alpha (Homo sapiens) (UniProt P10276); assay: ATG_DR5_RAR_CIS: Attagene CIS-FACTORIAL HepG2 Assay for human Retinoic Acid Receptor Alpha (RARE), DR5 submotif (AID 2282934); settings: HepG2 Attagene cis-factorial RARE DR5 reporter, mRNA; actives raise or lower the signal;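 as to AC50: reporter responds to endogenous RAR alpha beta and gamma in HepG2 not RARA alone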
Chain of Retinoic acid receptor alpha (Homo sapiens) (P10276 whole entry, looked up): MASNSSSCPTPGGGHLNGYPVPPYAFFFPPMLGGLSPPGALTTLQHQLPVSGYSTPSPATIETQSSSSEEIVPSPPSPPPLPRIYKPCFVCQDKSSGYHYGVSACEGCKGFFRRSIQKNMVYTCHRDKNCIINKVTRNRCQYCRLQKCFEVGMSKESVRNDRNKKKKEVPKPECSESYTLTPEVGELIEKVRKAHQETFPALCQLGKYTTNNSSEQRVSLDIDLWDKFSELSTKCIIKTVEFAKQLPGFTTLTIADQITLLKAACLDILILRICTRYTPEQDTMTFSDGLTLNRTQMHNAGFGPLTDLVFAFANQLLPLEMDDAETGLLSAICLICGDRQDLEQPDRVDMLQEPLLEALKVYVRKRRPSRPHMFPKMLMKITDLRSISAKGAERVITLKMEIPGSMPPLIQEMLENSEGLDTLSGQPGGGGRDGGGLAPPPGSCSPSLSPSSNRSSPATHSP
Procedure, shortened: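 Transfected HepG2 reporter cells are exposed to chemicals for 24 h. Then RNA is extracted and the DR5 element reporter transcript is measured by RT-PCR and capillary electrophoresis, with bidirectional curve fitting relative to DMSO.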

[8] = target: Transcription factor E2F1 (Homo sapiens) (UniProt Q01094); assay: ATG_E2F_CIS: Attagene CIS-FACTORIAL HepG2 Assay for human E2F Transcription Factor 1 (AID 2282935); settings: HepG2 Attagene cis-reporter, E2F reporter RNA transcripts; actives raise or lower the signal
Chain of Transcription factor E2F1 (Homo sapiens) (Q01094 whole entry, looked up): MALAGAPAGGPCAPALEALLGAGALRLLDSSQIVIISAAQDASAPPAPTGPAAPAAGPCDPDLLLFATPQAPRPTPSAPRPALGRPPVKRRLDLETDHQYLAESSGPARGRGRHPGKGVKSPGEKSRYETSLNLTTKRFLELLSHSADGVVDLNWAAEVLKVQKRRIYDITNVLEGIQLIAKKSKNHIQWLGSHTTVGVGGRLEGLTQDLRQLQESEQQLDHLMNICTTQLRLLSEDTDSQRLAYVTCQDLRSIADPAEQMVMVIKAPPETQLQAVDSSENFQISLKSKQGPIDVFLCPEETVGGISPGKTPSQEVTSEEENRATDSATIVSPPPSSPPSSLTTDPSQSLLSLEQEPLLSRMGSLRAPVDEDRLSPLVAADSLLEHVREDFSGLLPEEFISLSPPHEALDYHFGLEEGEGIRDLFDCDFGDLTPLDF
Procedure, shortened: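 In this cis-factorial format, endogenous factor activity drives transfected reporters in HepG2; transcripts collected at 24 h are quantified by fluorescence after RT-PCR and capillary separation.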

[9] = ATG_E_Box_CIS: Attagene CIS-FACTORIAL HepG2 Assay for human Enhancer Box (E-box) (AID 2282936); settings: HepG2 E-box cis-reporter transcription, actives raise or lower the signal
Procedure, shortened: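 Measured 24 h post-dosing in HepG2 cells transfected with multiple cis-regulated reporter units, signal being reporter mRNA induction detected by fluorescent RT-PCR with capillary electrophoresis; gain or loss fitted against DMSO.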

[10] = ATG_M_61_CIS: Attagene CIS-FACTORIAL HepG2 Assay for M61 Transcription Factor (Internal Marker) (AID 2282937); settings: HepG2 Attagene CIS-FACTORIAL M61 internal marker reporter; actives raise or lower the signal
Procedure, shortened: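 HepG2 cells transiently transfected with cis-element-driven multiple reporter transcription units, dosed for 24 h. Reporter mRNA measured by RT-PCR, 6-FAM primer-extension labelling, HpaI digestion and capillary electrophoresis; bidirectional fit versus DMSO baseline.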

[11] = ATG_EGR_CIS: Attagene CIS-FACTORIAL HepG2 Assay for human Early Growth Response 1 (EGR1) (AID 2282938); settings: HepG2 Attagene CIS-FACTORIAL EGR reporter mRNA; actives raise or lower the signal
Procedure, shortened: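 HepG2 cells transiently transfected with cis-promoter-driven multiplexed reporter transcription units; reporter mRNA measured 24 h after compound dosing by RT-PCR, 6-FAM primer extension, HpaI digestion and capillary electrophoresis. Bidirectional fit versus DMSO baseline.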

[12] = ATG_M_19_CIS: Attagene CIS-FACTORIAL HepG2 Assay for M19 Transcription Factor (Internal Marker) (AID 2282939); settings: HepG2 Attagene CIS-FACTORIAL M19 internal marker reporter; actives raise or lower the signal
Procedure, shortened: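 HepG2 cells transiently transfected with cis-regulated multiplexed reporter units, dosed 24 h. Reporter mRNA quantified by RT-PCR and capillary electrophoresis; internal background marker fitted bidirectionally versus DMSO.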

[13] = ATG_Ets_CIS: Attagene CIS-FACTORIAL HepG2 Assay for human Erythroblast Transformation Specific (ETS) (AID 2282941); settings: HepG2 ETS cis-reporter transcription, actives raise or lower the signal
Procedure, shortened: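 Cis-regulated reporter mRNA induction in HepG2 (transient transfection), 24 h exposure, RT-PCR plus capillary electrophoresis detection; DMSO serves as negative control and baseline.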

[14] = target: Hepatocyte nuclear factor 3-beta (Homo sapiens) (UniProt Q9Y261); assay: ATG_FoxA2_CIS: Attagene CIS-FACTORIAL HepG2 Assay for human Forkhead box A2 (FOXA2) (AID 2282942); settings: HepG2 cis-reporter transcription factor activity, 24 h; actives raise or lower the signal
Chain of Hepatocyte nuclear factor 3-beta (Homo sapiens) (Q9Y261 whole entry, looked up): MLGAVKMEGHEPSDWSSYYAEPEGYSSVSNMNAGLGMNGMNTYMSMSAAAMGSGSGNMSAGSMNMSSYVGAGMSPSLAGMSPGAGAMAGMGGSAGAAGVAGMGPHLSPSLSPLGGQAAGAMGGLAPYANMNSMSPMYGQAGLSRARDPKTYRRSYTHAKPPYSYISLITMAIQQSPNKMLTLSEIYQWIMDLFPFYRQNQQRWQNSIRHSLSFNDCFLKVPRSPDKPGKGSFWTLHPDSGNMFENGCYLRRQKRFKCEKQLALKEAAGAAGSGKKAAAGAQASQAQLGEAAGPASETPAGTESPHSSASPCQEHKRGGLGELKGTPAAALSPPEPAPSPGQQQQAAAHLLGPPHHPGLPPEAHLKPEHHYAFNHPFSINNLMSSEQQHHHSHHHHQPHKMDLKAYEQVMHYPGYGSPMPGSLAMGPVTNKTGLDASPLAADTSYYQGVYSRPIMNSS
Procedure, shortened: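 HepG2 cells transiently transfected with multiple cis-regulated reporter transcription units, dosed for 24 h. Reporter mRNA measured by RT-PCR, 6-FAM labelling, HpaI digestion and capillary electrophoresis; bidirectional fitting against DMSO baseline.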

[15] = ATG_FoxO_CIS: Attagene CIS-FACTORIAL HepG2 Assay for human Forkhead box O (FoxO) (AID 2282943); settings: HepG2 Attagene cis-reporter, FoxO element, mRNA; actives raise or lower the signal
Procedure, shortened: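 24 h chemical exposure, HepG2 with transient cis-MRTU transfection. RNA extraction, oligo(dT) RT, reporter-specific PCR, primer-extension labelling, HpaI digestion, CE fragment analysis; bidirectional fit, DMSO baseline.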

[16] = ATG_GATA_CIS: Attagene CIS-FACTORIAL HepG2 Assay for human GATA Binding Protein (AID 2282944); settings: HepG2 GATA cis-element reporter, Attagene multiplex mRNA; actives raise or lower the signal
Procedure, shortened: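 HepG2 cells transiently transfected with multiplexed cis-element reporter units measure endogenous GATA activity; after 24 h compound exposure, reporter mRNA quantified by RT-PCR and capillary electrophoresis. Changes fitted in both directions vs DMSO.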

[17] = ATG_GLI_CIS: Attagene CIS-FACTORIAL HepG2 Assay for human Zinc Finger Protein GLI1 (AID 2282945); settings: HepG2, Attagene cis-factorial reporter mRNA, GLI element; actives raise or lower the signal
Procedure, shortened: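 HepG2 cells transiently transfected with cis-promoter multiplexed reporter units report endogenous transcription factor activity. After 24 h chemical exposure, reporter mRNA was quantified by RT-PCR, 6-FAM labelling, HpaI digestion and capillary electrophoresis, with bidirectional fitting against DMSO.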

[18] = ATG_BRE_CIS: Attagene CIS-FACTORIAL HepG2 Assay for human Bone Morphogenetic Protein (BMP) Response Element (BRE) (AID 2282933); settings: HepG2 BMP response element reporter, Attagene transcription factor profiling; actives raise or lower the signal
Procedure, shortened: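 HepG2 cells transiently transfected with CIS reporter units (endogenous TF activity, BMP response element), dosed 24 h. Reporter mRNA quantified by RT-PCR, fluorescent labelling and capillary electrophoresis; bidirectional fit vs DMSO baseline.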

[19] = ATG_ERE_CIS: Attagene CIS-FACTORIAL HepG2 Assay for Estrogen Response Element (ERE) (AID 2282940); settings: HepG2 ERE cis-reporter, Attagene RNA transcript; actives raise or lower the signal
Procedure, shortened: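 HepG2 cells transiently transfected with multiplexed cis-element reporter units, measuring endogenous transcription factor activity; ERE reporter mRNA quantified after 24 h exposure by RT-PCR, fluorescent labelling, HpaI digestion and capillary electrophoresis. Bidirectional change versus DMSO.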

Measured: AC50

CCCCCCCCCC(=O)OC
inactive: [1] | [2] | [3] | [5] | [6] | [7] | [8] | [9] | [10] | [11] | [12] | [13] | [14] | [15] | [16] | [17]
active: [4] 74.7 µM

Cc1ccc(N)c(S(=O)(=O)O)c1
inactive: [1] | [2] | [3] | [4] | [5] | [6] | [7] | [8] | [9] | [11] | [13] | [14] | [15] | [16] | [17]

Cc1ccc(S(=O)(=O)Oc2ccc(N=Nc3ccc(-c4ccc(N=Nc5c(O)ccc6cc(S(=O)(=O)O)cc(S(=O)(=O)O)c56)c(C)c4)cc3C)cc2)cc1
active: [4] 30.1 µM | [18] 7.56 µM
inactive: [1] | [2] | [3] | [5] | [6] | [7] | [8] | [9] | [11] | [12] | [13] | [14] | [15] | [16] | [17]

N#Cc1ccc(CC(=O)c2cccc(C(F)(F)F)c2)cc1
active: [18] 128 µM
inactive: [1] | [2] | [3] | [4] | [5] | [6] | [7] | [8] | [10] | [11] | [12] | [13] | [14] | [15] | [16] | [17]

CCCCC(CC)COC(=O)c1ccc(O)cc1 (stereo not given)
inactive: [1] | [2] | [3] | [4] | [5] | [6] | [18] | [7] | [8] | [10] | [11] | [12] | [13] | [14] | [15] | [16] | [17]

CCCCCCCCCCCCCCCC(=O)OC/C=C(C)/C=C/C=C(C)/C=C/C1=C(C)CCCC1(C)C
inactive: [1] | [2] | [3] | [4] | [5] | [6] | [18] | [7] | [8] | [9] | [10] | [11] | [13] | [14] | [15] | [16] | [17]

Cc1[nH]c(=O)c(C#N)cc1-c1ccncc1
inactive: [1] | [2] | [4] | [6] | [18] | [7] | [8] | [9] | [10] | [11] | [19] | [13] | [14] | [15] | [16] | [17]
active: [3] 24.3 µM

Cc1cc(S(=O)(=O)O)ccc1N=Nc1c(O)ccc2ccccc12
active: [4] 2.32 µM
inactive: [1] | [2] | [3] | [5] | [6] | [18] | [7] | [8] | [9] | [10] | [12] | [13] | [14] | [16] | [17]

Oc1c(Cl)cc(Cl)c(Cl)c1Cc1c(O)c(Cl)cc(Cl)c1Cl
active: [2] 0.561 µM | [3] 11.1 µM | [4] 5.86 µM | [6] 1.98 µM | [18] 5.37 µM | [7] 0.527 µM | [11] 11.1 µM | [13] 0.878 µM
inactive: [1] | [8] | [10] | [12] | [14] | [15] | [16] | [17]

COS(=O)(=O)O
inactive: [1] | [2] | [3] | [4] | [5] | [6] | [18] | [7] | [8] | [9] | [10] | [11] | [12] | [13] | [14] | [15] | [16] | [17]

CC(C=O)Cc1ccc(C(C)(C)C)cc1 (stereo not given)
inactive: [1] | [2] | [3] | [4] | [5] | [6] | [18] | [7] | [8] | [9] | [10] | [11] | [13] | [15] | [16] | [17]

C=Cc1ccc(C)cc1
inactive: [1] | [2] | [3] | [4] | [5] | [6] | [18] | [7] | [8] | [9] | [10] | [11] | [12] | [13] | [15] | [16] | [17]

CCCCC(CC)(CO)CO
inactive: [1] | [2] | [3] | [4] | [5] | [6] | [18] | [7] | [8] | [10] | [11] | [12] | [13] | [14] | [15] | [16] | [17]

Nc1ccc2cc(S(=O)(=O)O)cc(O)c2c1N=Nc1ccccc1C(F)(F)F
inactive: [1] | [2] | [3] | [6] | [7] | [8] | [9] | [11] | [12] | [13] | [14] | [15] | [16] | [17]
active: [4] 12.6 µM

CCCC(C)C(O)CC (stereo not given)
inactive: [1] | [2] | [3] | [4] | [5] | [6] | [18] | [7] | [8] | [9] | [10] | [11] | [12] | [13] | [14] | [16] | [17]

O=[N+]([O-])c1cccc(Cl)c1
inactive: [1] | [2] | [3] | [4] | [5] | [6] | [7] | [8] | [9] | [10] | [11] | [19] | [13] | [14] | [16] | [17]
